# Measurements from PubChem BioAssay (NCATS).
# Results filed as inconclusive are left out. Where a call stands in place of a potency, no number is given. Active and inactive are the calls of the source. Unless noted, the call rests on the fitted dose curve; in most records, active means well fitted inhibition curve with a large enough effect; inconclusive means small, poorly fitted or top-dose-only effect; inactive means flat fitted curve, though single readings scatter.
# Assays:
# [1] = S16 Schwann cell PMP22 intronic element beta-lactamase assay (AID 624044; calls by dose curve; further: nearly all actives have a fitted effect of over 15% in size)
# In short: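 Beta-lactamase reporter under a PMP22 intronic regulatory element in stable S16 rat Schwann cells; 24 h compound exposure. 460 nm blue signal normalized between DMSO (0%) and potassium clavulanate, with 535 nm FRET tracking viability; curves classed by r2 and response.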
# 3D7 = assay: qHTS profiling for inhibitors of Plasmodium falciparum proliferation (AID 504749); further: nearly all actives have a fitted effect of over 60% in size; further: potency means the concentration at half of the fitted maximal effect; details: P. falciparum in erythrocytes, SYBR Green DNA, 72 h; series mostly up to 28.7 µM
# In short: (§1)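 Quantitative HTS: compounds pinned into medium, infected erythrocytes added (0.3% parasitemia, 2.5% hematocrit), 72 h culture at 37 C under 5% CO2. Saponin/Triton lysis with SYBR Green I, overnight RT, then fluorescence read.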
# 7G8 = assay: as above; details: P. falciparum in erythrocytes, SYBR Green DNA, 72 h; series mostly up to 28.7 µM
# In short: as §1
# CP215 = assay: as above; details: P. falciparum in erythrocytes, SYBR Green DNA, 72 h; series mostly up to 28.7 µM
# In short: as §1
# CP260 = assay: as above; details: P. falciparum in erythrocytes, SYBR Green DNA, 72 h; series mostly up to 28.7 µM
# In short: as §1
# CP286 = assay: as above; details: P. falciparum in erythrocytes, SYBR Green DNA, 72 h; series mostly up to 28.7 µM
# In short: as §1
# CP291 = assay: as above; details: P. falciparum in erythrocytes, SYBR Green DNA, 72 h; series mostly up to 28.7 µM
# In short: as §1
# CP315 = assay: as above; details: P. falciparum in erythrocytes, SYBR Green DNA, 72 h; series mostly up to 28.7 µM
# In short: as §1
# CP335 = assay: as above; details: P. falciparum in erythrocytes, SYBR Green DNA, 72 h; series mostly up to 28.7 µM
# In short: as §1
# DIV14 = assay: as above; details: P. falciparum in erythrocytes, SYBR Green DNA, 72 h; series mostly up to 28.7 µM
# In short: as §1
# DIV17 = assay: as above; details: P. falciparum in erythrocytes, SYBR Green DNA, 72 h; series mostly up to 28.7 µM
# In short: as §1
# Dd2 = assay: as above; details: P. falciparum in erythrocytes, SYBR Green DNA, 72 h; series mostly up to 28.7 µM
# In short: as §1
# FAB9 = assay: as above; details: P. falciparum in erythrocytes, SYBR Green DNA, 72 h; series mostly up to 28.7 µM
# In short: as §1
# GB4 = assay: as above; details: P. falciparum in erythrocytes, SYBR Green DNA, 72 h; series mostly up to 28.7 µM
# In short: as §1
# ICS = assay: as above; details: P. falciparum in erythrocytes, SYBR Green DNA, 72 h; series mostly up to 28.7 µM
# In short: as §1
# JCK = assay: as above; details: P. falciparum in erythrocytes, SYBR Green DNA, 72 h; series mostly up to 28.7 µM
# In short: as §1
# N140 = assay: as above; details: P. falciparum in erythrocytes, SYBR Green DNA, 72 h; series mostly up to 28.7 µM
# In short: as §1
# PC15 = assay: as above; details: P. falciparum in erythrocytes, SYBR Green DNA, 72 h; series mostly up to 28.7 µM
# In short: as §1
# TAB165 = assay: as above; details: P. falciparum in erythrocytes, SYBR Green DNA, 72 h; series mostly up to 28.7 µM
# In short: as §1
# [2] = biological target: Luciferin 4-monooxygenase (Photinus pyralis) (UniProt P08659); assay: Biochemical firefly luciferase enzyme assay for NPC (AID 624030);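 further: purified P. pyralis luciferase at 10 nM with luciferin and ATP substrate; nearly all actives have a fitted effect of over 70% in size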
# Chain of Luciferin 4-monooxygenase (Photinus pyralis) (P08659 whole entry, looked up): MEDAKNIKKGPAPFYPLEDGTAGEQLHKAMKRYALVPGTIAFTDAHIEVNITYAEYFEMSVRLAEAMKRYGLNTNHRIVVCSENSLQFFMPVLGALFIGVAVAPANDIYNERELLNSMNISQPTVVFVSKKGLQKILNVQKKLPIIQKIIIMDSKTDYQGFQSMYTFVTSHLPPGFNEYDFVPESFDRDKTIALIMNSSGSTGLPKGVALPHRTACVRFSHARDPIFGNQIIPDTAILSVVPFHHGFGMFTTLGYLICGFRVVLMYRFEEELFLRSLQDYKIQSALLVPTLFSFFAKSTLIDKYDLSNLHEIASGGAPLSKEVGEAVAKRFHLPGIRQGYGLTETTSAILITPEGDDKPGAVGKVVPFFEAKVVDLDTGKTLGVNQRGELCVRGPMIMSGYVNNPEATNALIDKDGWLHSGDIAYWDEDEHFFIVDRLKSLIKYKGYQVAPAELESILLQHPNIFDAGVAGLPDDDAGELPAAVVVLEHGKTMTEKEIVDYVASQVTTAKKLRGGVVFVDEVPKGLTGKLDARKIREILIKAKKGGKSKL
# In short: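 Counter-screen for direct inhibition of the luciferase enzyme by approved-drug library compounds, run at 10 nM enzyme in 50 mM Tris acetate (final). Luminescence was read within 5 min of enzyme-buffer addition and normalized to PTC124 versus DMSO (0%).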
SMILES,outcome [1],Potency (3D7),Potency (7G8),Potency (CP215),Potency (CP260),Potency (CP286),Potency (CP291),Potency (CP315),Potency (CP335),Potency (DIV14),Potency (DIV17),Potency (Dd2),Potency (FAB9),Potency (GB4),Potency (ICS),Potency (JCK),Potency (N140),Potency (PC15),Potency (TAB165),outcome [2]
N[C@@H](Cc1ccccc1)C(=O)O,inactive,inactive,inactive,inactive,inactive,inactive,inactive,inactive,inactive,inactive,inactive,inactive,inactive,inactive,inactive,inactive,inactive,inactive,inactive,–
O=C(O)[C@@H](O)[C@@H](O)[C@H](O)[C@H](O)CO,inactive,–,2000 nM (active),–,–,–,–,–,–,–,–,–,–,–,2240 nM (active),–,–,–,–,inactive
C[C@]12CC[C@H]3c4ccc(O)cc4CC[C@@H]3[C@H]1CC[C@@H]2OP(=O)(O)O,–,inactive,inactive,inactive,inactive,inactive,inactive,inactive,inactive,inactive,inactive,inactive,inactive,inactive,inactive,inactive,inactive,inactive,inactive,inactive
CC1(C)[C@@H]2CC[C@]1(C)[C@@H](OC(=O)CSC#N)C2,inactive,inactive,–,inactive,inactive,inactive,inactive,inactive,inactive,inactive,inactive,inactive,inactive,inactive,–,inactive,inactive,inactive,inactive,inactive
